Screening data as filed in PubChem.
TGFb inhibitor = TGF-b pathway inhibition; HepG2 CAGA-GFP TGF-b/SMAD3 reporter, GFP fluorescence, 18 h; TGF-beta stimulated, 500 pg/mL final; Potency, µM (top dose mostly 46.1 µM), most hits filed as inhibitors; 410,000 tested, 1.2% active; note: nearly all actives have a fitted effect of over 65% in size
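Using HEPG2 CAGA-GFP reporter cells at 1000 cells/well, we pinned test compounds, stimulated with recombinant TGF-beta (500 pg/mL final) and measured total well GFP after 18 h.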
TDP1 cell CPT = DT40-hTDP1 cell growth loss with CPT | Potency, µM (series often up to 46.2 µM), hits mostly inhibitors | 420,000 tested, 12% active | chicken DT40 Tdp1-/-;hTDP1 cells + 20 nM CPT, ATP luminescence, 48 h; note: nearly all actives have a fitted effect of over 55% in size
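Chicken DT40 Tdp1-/- cells complemented with human TDP1, 400 cells/well, exposed to compounds plus 20 nM camptothecin for at least 48 h at 37 C; viability read as ATP content by CellTiter-Glo luminescence.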
TDP1 block = blocks human tyrosyl-DNA phosphodiesterase 1. Q9NUW8. recombinant TDP1, AlphaScreen DNA substrate cleavage. Potency, µM (highest dose often 130 µM), hits mostly inhibitors. 350,000 tested, 0.28% active. AID 485290; note: nearly all actives have a fitted effect of over 40% in size
Target sequence (Q9NUW8 whole entry, looked up): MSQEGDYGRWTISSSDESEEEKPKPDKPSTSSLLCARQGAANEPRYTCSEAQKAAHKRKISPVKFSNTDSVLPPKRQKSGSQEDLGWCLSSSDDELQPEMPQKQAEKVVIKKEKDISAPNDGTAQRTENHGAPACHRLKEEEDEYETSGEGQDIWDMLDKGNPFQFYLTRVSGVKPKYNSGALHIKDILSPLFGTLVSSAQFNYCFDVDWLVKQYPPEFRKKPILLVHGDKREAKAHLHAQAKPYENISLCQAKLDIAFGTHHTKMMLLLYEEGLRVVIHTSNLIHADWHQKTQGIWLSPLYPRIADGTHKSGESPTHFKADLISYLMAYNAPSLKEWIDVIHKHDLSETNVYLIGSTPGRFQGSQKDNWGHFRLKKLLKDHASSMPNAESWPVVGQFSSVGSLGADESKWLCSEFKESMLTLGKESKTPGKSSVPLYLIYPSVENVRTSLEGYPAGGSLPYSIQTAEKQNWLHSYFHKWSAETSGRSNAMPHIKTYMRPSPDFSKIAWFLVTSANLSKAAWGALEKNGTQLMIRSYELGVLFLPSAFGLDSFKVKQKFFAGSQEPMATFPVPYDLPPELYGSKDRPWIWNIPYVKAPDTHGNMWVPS
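Tdp1 1 nM final; 15 min RT w/ cpd; substrate 15 nM, 5 min; beads 10 ug/ml, 10 min; AlphaScreen read. Neg ctrl: no enzyme.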
IL-1B inflam inh = inflammasome signaling inhibition, IL-1 beta readout; THP-1 LPS/ATP IL-1B secretion, AlphaLISA, 16 h; active compounds read low; activity change, % at 57.5 µM; 360,000 tested, 4.7% active; in the data active = activity change below about -50%; inconclusive = mostly about -30% to -49%
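THP-1 cells pretreated 1 hr with compounds (up to 57.5 uM final), then stimulated with LPS (250 ng/mL final) plus ATP (1.25 mM final); secreted IL-1B measured by AlphaLISA after 16 hr, decreased signal indicating inhibition.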
HepG2 tox-1 = kills HepG2 cells in TGF-b inhibitor counter-screen; HepG2 CAGA-GFP viability, ATP luminescence, 18 h; Potency, µM (titrated, usually from 46.1 µM), most hits filed as cytotoxic; 410,000 tested, 0.76% active
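CellTiter-Glo luminescence gave cytotoxicity after 18 hours at 37 degrees C. The cells were HepG2 CAGA-GFP in 1% FBS DMEM, stimulated with 500 pg/mL TGF-beta after compound addition. %Activity was normalised to no-cell wells (complete cell-killing) and DMSO (no toxicity), and curves were fitted and classified.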
TDP1 cell noCPT = qHTS for Inhibitors of human tyrosyl-DNA phosphodiesterase 1 (TDP1): qHTS in cells in absence of CPT | DT40 Tdp1-/- hTDP1 cells, no CPT, ATP luminescence, 48 h | 420,000 tested, 15% active | Potency, µM (doses to about 46.2 µM), hits mostly inhibitors; note: nearly all actives have a fitted effect of over 55% in size
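Growth of hTDP1-complemented DT40 Tdp1-knockout cells is measured by ATP luminescence after at least 48 hr compound exposure at 37 °C, with DMSO substituting for the 20 nM CPT used in the parallel screen.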
TGFb CAGA inh = confirmation of TGF-b signaling inhibitors in HepG2 reporter cells; shares compounds with TGFb inhibitor; HepG2 CAGA-GFP TGF-b reporter, GFP fluorescence, 18 h; cells stimulated with TGF-beta, 500 pg/mL; Potency, µM (titrated, usually from 46.1 µM), most hits filed as inhibitors; 1,600 tested, 63% active; note: nearly all actives have a fitted effect of over 65% in size
HepG2 tox-2 = toxic to HepG2 cells in TGF-b counterscreen; HepG2 CAGA-GFP viability, ATP luminescence, 18 h; cells stimulated with TGF-beta, 500 pg/mL; 1,600 tested, 27% active; shares compounds with TGFb inhibitor; AID 720535; Potency, µM (titrated, usually from 46.1 µM), usual class: inhibitors; note: nearly all actives have a fitted effect of over 70% in size
CCL64 TGFb inh = orthogonal confirmation of TGF-b inhibitors in CCL64 cells; shares compounds with TGFb inhibitor; AID 720536; CCL64 CAGA-GFP reporter, TGF-b stimulated, GFP fluorescence, 18 h; Potency, µM (top dose mostly 46.1 µM), usual class: inhibitors; 1,600 tested, 41% active; note: nearly all actives have a fitted effect of over 65% in size
COP TGFb inh = TGF-b inhibition validated with COP promoter; shares compounds with TGFb inhibitor; HepG2 COP-GFP TGF-b reporter, GFP fluorescence, 18 h; cells stimulated by added recombinant TGF-beta; Potency, µM (top dose mostly 46.1 µM), usual class: inhibitors; 1,600 tested, 3% active; note: nearly all actives have a fitted effect of over 70% in size
Each line names hits and unclear results; the compound was inactive in the other large screens (follow-up assays come after a bar, where shown). In the library only some 18% were active in any assay of this set; here they are far more common. Unless noted, calls come from the whole dose curve; as a rule, active = well fitted curve in the direction sought with a large enough effect; inconclusive = small, poorly fitted or top-dose-only effect, or another doubt; inactive = no such curve, though single readings can be large; an effect the other way counts as inactive or inconclusive.

O=C1N(c2ccccc2)C[C@@H]2C[C@@H](c3cccs3)N3CCC[C@@]123	TGFb inhibitor inconclusive
O=[N+]([O-])c1c(Nc2ccccn2)cc(Cl)c2nonc12	TGFb inhibitor 3.2µM, TDP1 cell CPT 1.8µM, IL-1B inflam inh -101, TDP1 cell noCPT 5.2µM | TGFb CAGA inh 4.6µM | HepG2 tox-2 4.6µM | CCL64 TGFb inh 4.6µM | COP TGFb inh 5.2µM
O=C(c1cccs1)N(Cc1nc2sc3c(c2c(=O)[nH]1)CCCC3)C1CCCC1	TGFb inhibitor inconclusive, TDP1 cell noCPT inconclusive | TGFb CAGA inh inconclusive | HepG2 tox-2 inconclusive | CCL64 TGFb inh inconclusive | COP TGFb inh inactive
Cc1ccc(Cl)cc1N1CCN(C(=S)NCc2ccco2)CC1	TGFb inhibitor 16µM, IL-1B inflam inh -82, TDP1 cell noCPT 18µM | TGFb CAGA inh 16µM | HepG2 tox-2 inconclusive | CCL64 TGFb inh inconclusive | COP TGFb inh inactive
CC12CCC(C(=O)NNC(=O)c3ccc(Br)cc3)(OC1=O)C2(C)C (centres undefined)	none
CC(=O)Nc1ccc(C(=O)CSc2ncn(-c3ccccc3)n2)cc1	TGFb inhibitor 2.8µM | TGFb CAGA inh inconclusive | HepG2 tox-2 inactive | CCL64 TGFb inh inactive | COP TGFb inh inactive
CC1=C(C(=O)N(C(C)C)C(C)C)CC(CC(=O)NCCCCc2ccccc2)C(=O)N1Cc1ccc(F)cc1 (centres undefined)	TGFb inhibitor 7.9µM, TDP1 cell CPT inconclusive, IL-1B inflam inh -56, TDP1 cell noCPT inconclusive (no result: TDP1 block) | TGFb CAGA inh inconclusive | HepG2 tox-2 inactive | CCL64 TGFb inh 23µM | COP TGFb inh inactive
CC(C)(C)NS(=O)(=O)c1cccc(S(=O)(=O)c2cccc(S(=O)(=O)NC(C)(C)C)c2)c1	TGFb inhibitor 13µM, TDP1 cell CPT 23µM, TDP1 cell noCPT inconclusive | TGFb CAGA inh 15µM | HepG2 tox-2 inconclusive | CCL64 TGFb inh inactive | COP TGFb inh inactive
COc1cc2c(cc1OC)C(c1ccccc1)N(C(=O)C(C)(C)C)CC2 (centres undefined)	none (no result: TDP1 block)
CC1(c2ccccc2)NC(=O)N(CC(=O)N2CCN(S(=O)(=O)c3ccccc3[N+](=O)[O-])CC2)C1=O (centres undefined)	none
O=C(Nc1ccc(F)cc1)Nc1ccc(N2CCCC2)c(S(=O)(=O)Nc2ccccc2Cl)c1	TGFb inhibitor 4µM, TDP1 cell CPT 23µM, IL-1B inflam inh -60, TDP1 cell noCPT 23µM | TGFb CAGA inh 4.1µM | HepG2 tox-2 7.3µM | CCL64 TGFb inh 5.8µM | COP TGFb inh inactive
COc1cccc(C(=O)COc2cccc(NC(=O)c3ccco3)c2)c1	TDP1 cell noCPT inconclusive
O=C1c2ccccc2C(=O)c2c1oc(C(F)(F)F)c2C(=O)c1ccccc1	TGFb inhibitor 1.1µM, TDP1 cell CPT 12µM, IL-1B inflam inh -84, HepG2 tox-1 1.1µM, TDP1 cell noCPT 16µM | TGFb CAGA inh 4.6µM | HepG2 tox-2 4.1µM | CCL64 TGFb inh 4.6µM | COP TGFb inh 3.7µM
CCCCNc1nc2c(S(=O)(=O)c3ccc(Cl)cc3)nnn2c2ccsc12	TDP1 cell noCPT inconclusive (no result: IL-1B inflam inh)
N#Cc1nc(Nc2ccccc2)nc(NC2CCCC2)n1	none (no result: TGFb inhibitor, TDP1 cell CPT, IL-1B inflam inh, HepG2 tox-1, TDP1 cell noCPT)
